Measurements reported in PubChem BioAssay AID1345083 (National Center for Advancing Translational Sciences (NCATS), 2018).
Hit rate of the full screen: of about 94,000 compounds, about 6,200 (6.6%) were called active. Where a call stands in place of a potency, no number is given. Inconclusive results (about 31%) are left out. Calls come from the whole dose curve; as a rule, active = well fitted inhibition curve with a large enough effect; inconclusive = small, poorly fitted or top-dose-only effect; inactive = flat fitted curve, though single readings scatter. Many of the other results were omitted from the sample, so actives are more common in it than they were.

Assay: Cytotoxic Profiling in HEK 293 Cell Line of Diverse Libraries Using Quantitative High-Throughput Screening; note: nearly all actives have a fitted effect of over 60% in size
Conditions: HEK 293 viability, ATP luminescence (CellTiter-Glo), 48-72 h; series mostly up to 115 µM
Method in brief: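 CellTiter-Glo luminescence (cellular ATP) was read after 48 or 72 hr of compound exposure at 37 degree Celsius. Cells were HEK 293 plated at 250 cells/well.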
Potency is the fitted concentration of half-maximal effect.

SMILES	Potency
COC(=O)C1=C(C)N=C2SC=C(CC(=O)NCc3ccco3)N2C1c1cccc(F)c1 (centres undefined)	inactive
O=C(NCC1CCCO1)c1noc(-c2ccccc2F)n1 (centres undefined)	inactive
COc1ccccc1Nc1ccnc(N2CCC(NC(=O)NC(C)C)CC2)n1	inactive
Cc1ccncc1C(=O)N1[C@@H]2CC[C@H]1CC(NC(=O)c1ccc(F)cc1)C2 (some centres undefined)	inactive
CN(CCCNC1CCC2(CCNCC2)CC1)c1ccccc1	79.4 µM (active)
CN1CC(=O)N(c2cccnc2)Cc2c1ncnc2N1CCN(c2ccccn2)CC1	inactive
CN1Cc2ncnc(NCc3cccs3)c2CN(c2ccccc2)C1=O	inactive
CCOc1ccccc1CN1CCC2(CCN(C(=O)c3cccc(Cl)c3)CC2)Oc2ccccc21	inactive
COCCNC(=O)CC[C@]12CC[C@](C)(O)C[C@H]1C(C)(C)C[C@@H]2NC(=O)c1ccco1	inactive
O=C(c1cccc(F)c1)N1CCCC(CN2CCOCC2)CC1 (centres undefined)	inactive
CC(C)(C)c1ccnc(N[C@H]2CO[C@H]3[C@@H]2OC[C@H]3OC(=O)Nc2cccc(C(F)(F)F)c2)n1	39.8 µM (active)
COCCCNC(=O)N1CCC(Cc2noc(-c3ccncc3)n2)C1 (centres undefined)	inactive
Cc1ccccc1NC(=O)CN1C(=O)NC(c2ccccc2Cl)C2=C1COC2=O (centres undefined)	inactive
COc1ccc(-c2noc(CN3CCCC(C(=O)c4cccnc4)C3)n2)c(OC)c1OC (centres undefined)	inactive
Cc1nc(N2CCC(NCCNc3ccncc3C)CC2)c2ccsc2n1	35.5 µM (active)
O=C(C1CC=CC1)N1CCC2(CC1)NCCc1c2[nH]c2ccccc12	39.8 µM (active)
COc1ccc(C(=O)N2CCOC3(CCN(C(=O)CN)CC3)C2)cc1	inactive
COC1CCC(C(=O)N2CCC3(CC2)OC(=O)N(Cc2ccccc2)C3(C)c2ccccc2)CC1 (centres undefined)	inactive
O=C(c1ccc(C(F)(F)F)cc1)N1CCC2(C1)C(=NC1CCCC1)NC(=O)N2c1cccnc1 (centres undefined)	inactive
CNC(=O)c1cc(C2CC2)nc2c1c(C1CCN(C(=O)C(C)C)C1)nn2C (centres undefined)	inactive
Cc1noc(C)c1[S+](=O)([O-])N1CCCC(c2nnc3n2C(C(=O)O)CC3)C1 (centres undefined)	inactive
CC(C)N1Cc2cc(C(=O)O)sc2C1	inactive
Clc1ccc(-c2nnc3n2CCN(Cc2cccnc2)C3)cc1	inactive
CNC(=O)CN(C)C(=O)[C@@H]1CN(c2ncccn2)C[C@H]1COC	inactive
COc1ccc(-c2ccnc(-c3nnc(C)n3C3CCN(C)CC3)c2)cc1OC	inactive
COc1ccc2c(c1)CCc1c-2n[nH]c1C(=O)N1CCC(c2noc(COc3ccc(C)cc3)n2)CC1	22.4 µM (active)
COCCCN(CCC(=O)NCc1ccc(F)cc1)C(=O)c1cc(C)oc1C	inactive

SMILES	Potency
COCCn1ccc2c(NC(=O)Cn3nc4c(cc3=O)CCCC4)cccc21	inactive
Cc1nc(-c2cn(C3CCCN(C(=O)c4cc(F)ccc4F)C3)nn2)no1 (centres undefined)	inactive
COc1ccc(CNC(=O)C2CCCCN2Cc2ccc(-c3ccccc3OC)cc2)cc1 (centres undefined)	31.6 µM (active)
COc1ccc(CNC(=O)[C@H]2O[C@H](CCN3CCN(C)CC3)CC[C@@H]2O)cc1	inactive
F[C@@H]1CN(C2CCC2)C[C@@H]1OCc1nc2ncccc2[nH]1	inactive
CC(C)c1nnc(C2CN(C(=O)c3ccc4ccccc4n3)CC23CCOCC3)o1 (centres undefined)	inactive
c1ccc(-c2nc(C3CCOCC3)nn2CC2COCCO2)cc1 (centres undefined)	inactive
CC(=O)N1CC(CO)C2(CCN(C(=O)c3ccccc3Cl)CC2)C1 (centres undefined)	inactive
C#CCN[C@@H]1C[C@@H]2c3[nH]c4ccccc4c3C[C@@H](C(=O)OC)N2[C@H](c2ccc(F)cc2)C1	31.6 µM (active)
CC1(c2ccccc2)N(Cc2ccccc2F)C(=O)OC12CCN(Cc1c[nH]c3ccccc13)CC2 (centres undefined)	20 µM (active)
COc1ccc(F)cc1-c1ccc(CN2CCCCC2C(=O)NCc2ccccn2)cc1 (centres undefined)	25.1 µM (active)
c1ccc2c(c1)CNC1(CCN(Cc3cccc4ccccc34)CC1)CO2	79.4 µM (active)
Cn1ccnc1CN1CCCC(CCC(=O)Nc2ccccc2F)C1 (centres undefined)	inactive
CCCNC(=O)N(C1CCOCC1)C1CCN(S(=O)(=O)c2ccc(F)cc2)CC1	inactive
O=C(c1ccc2c(c1)OCO2)N1CCC2(C1)C(=O)Nc1ccccc12 (centres undefined)	inactive
CNC(=O)[C@@H]1CN(Cc2cccc(OC)c2)C[C@H]1CO	inactive
CCCN1C(=O)NC(Cc2nc(-c3cccnn3)no2)C1=O (centres undefined)	inactive
C[C@H]1[C@@H]2[C@@H](O)C([C@H](C)C(=O)NCCN3CCOCC3)CC[C@@]2(C)CC[C@@H]1NC(=O)c1ccccc1 (some centres undefined)	inactive
O=C(C1C2C(=O)N(C3CCCCCC3)C[C@@]23C=C[C@@H]1O3)N1CCS(=O)(=O)CC1 (some centres undefined)	inactive
O=C(NCCc1ccccc1)N1CCCCCC1CN1CCOCC1 (centres undefined)	inactive
O=C(c1cccnc1)N1CCC(c2nnc(Cn3cccn3)n2C2CC2)CC1	inactive
CC(c1cccs1)N(C)[S+](=O)([O-])c1cccc(C(F)(F)F)c1 (centres undefined)	inactive
O=C1Nc2ccccc2CC12CCN(CC1CCCCC1)CC2	inactive
NC(=O)[C@H](CCC(=O)O)NC(=O)[C@@]1(O)C[C@@H](O)[C@H](O)[C@@H](NS(=O)(=O)c2cccc(C(F)(F)F)c2)C1	inactive
CCOc1ccccc1C(=O)N1Cc2cnc(Cc3ccc(OC)cc3)nc2C1	inactive
COc1ccc(C(=O)N2CCCC2C(=O)N2CCCC2c2nc3ccncc3[nH]2)cc1 (centres undefined)	inactive
O=C(NC1CCCN(c2ccc3nnc(C4CC4)n3n2)C1)c1ccccn1 (centres undefined)	inactive

SMILES	Potency
CCN(Cc1ccccc1)C(=O)CC1CCCN(c2cnn(CCOC)c(=O)c2)C1 (centres undefined)	inactive
O=C(O)C[C@@H]1CCN(S(=O)(=O)c2ccccc2)C[C@@H]1CC1=NCCc2cc(F)ccc21	inactive
COc1ccc(C(=O)N2CCCC(C(=O)N3CCCC(c4nc5ccncc5[nH]4)C3)C2)cc1 (centres undefined)	inactive
O=C(NCc1cccnc1)c1cn2cc(-c3cccc(C(F)(F)F)c3)sc2n1	28.2 µM (active)
COCCOCC(=O)N1CCCC(c2nc(-c3cccnc3)no2)CCNC(=O)CC1 (centres undefined)	inactive
CN(C)C(=O)c1nc(-c2cccnc2)c2ccccn12	inactive
CCOCC(=O)Nc1nn(-c2cccc(F)c2)c2cccc(N3CCOC3=O)c12	inactive
COCCN1C(=O)CS(=O)C12CCN(C(=O)NC1CCCC1)CC2 (centres undefined)	inactive
CC(=O)Nc1ccc(S(=O)(=O)N[C@H]2CO[C@H]3[C@@H]2OC[C@@H]3n2nnnc2Oc2ccccc2)cc1	inactive
COc1cccc([S+](=O)([O-])N2CCCC3(CC(c4cccc(C(F)(F)F)c4)=NO3)C2)c1 (centres undefined)	inactive
COC(=O)c1c(NC(=O)c2ccccc2)c2cc(NC(C)C)cnc2n1CC1CCCO1 (centres undefined)	inactive
COc1ccc(-c2cccc(C(=O)N3CCC(NC(=O)c4ccc(C(F)(F)F)cc4)CC3)c2)nn1	39.8 µM (active)
COc1cccc(C(=O)N2CCN(c3nccc(Nc4ccccc4OC)n3)CC2)c1	inactive
CNC(=O)c1cc(C)nc2onc(C3CCN(C(=O)c4ccc(C(F)(F)F)cc4)C3)c12 (centres undefined)	inactive
CCn1nc(C)cc1C(=O)N1C[C@H]2OC(=O)N(CCCN3CCOCC3)[C@H]2C1	inactive
CN(CCNC(=O)C1CCCN(S(C)(=O)=O)CCC(=O)NCC1)C1CCCCC1 (centres undefined)	inactive
CN(Cc1cccc2ccccc12)C1CCc2ccccc21 (centres undefined)	inactive
Cc1cc(C)n(Cc2cc(C(=O)N3CCSCC3)n[nH]2)n1	inactive
CN(Cc1cccnc1)C1CN(C(=O)c2ccnn2C)C1	inactive
COc1ccccc1C(=O)N1CCN(c2cc(C(F)(F)F)ncn2)CC1	inactive
O=C(Nc1ccccc1)O[C@@H]1CO[C@H]2[C@@H]1OC[C@@H]2NS(=O)(=O)c1cccc2cccnc12	inactive
Cn1ncc2c(C(=O)NCc3ccc(F)cc3F)cc(-c3ccccc3C(F)(F)F)nc21	31.6 µM (active)
COCCCn1c(=O)c(C(=O)N2CCN(C(=O)c3ccccc3)CC2)nc2cccnc21	inactive
Cn1nccc1CN1CCc2nc(C3CC3)nc(-c3ccc(O)cc3)c2C1	inactive
COc1cc(SC)ccc1C(=O)N[C@@H]1C=C(C(=O)N[C@H](Cc2ccccc2)C(N)=O)C[C@@H](O)[C@@H]1O	inactive
